From PubChem BioAssay
uPA surface inh: inhibitors of cell surface uPA generation; cell surface uPA generation assay, qHTS; Potency, µM (series often up to 38.3 µM), without a hit: top-dose activity change, negative = inhibition, actives largely listed as inhibitors; 330,000 compounds, 0.31% hits; active = well fitted inhibition curve with a large enough effect; inconclusive = small, poorly fitted or top-dose-only effect; inactive = no such curve, though single readings can be large or run the other way; tested in mouse RAW 264.7 cells; also: potency is read from the fitted curve at half-maximal effect; % is scaled to controls: 0 for no effect and ±100 for the full control effect; nearly all actives have a fitted effect of over 55% in size
Giardia killer: kills Giardia lamblia; Giardia lamblia trophozoite viability; activity change, % at 7.66 µM, hits read low; 340,000 compounds, 0.15% hits; in the data active = activity change below about -80%; inconclusive = between about -30% and that limit;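 also: parasites exposed to compound for two days anaerobically before the ATP read; % is scaled to controls: 0 for no effect and ±100 for the full control effect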
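Killing of trophozoites was scored by loss of ATP luminescence after a 48 hrs anaerobic exposure to compounds at 37 deg C, using 100 cells per well.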
MCF10A rerep: inducers of DNA re-replication in MCF 10A breast cells. AID 624296. MCF 10A DNA re-replication, Hoechst nuclear intensity, 48 h. Potency, µM (highest dose often 46.1 µM), for inactives: at the highest dose activity, positive = re-replication, actives largely listed as activators. 350,000 compounds, 2.9% hits; also: potency is read from the fitted curve at half-maximal effect; % of control where 0% means no effect; nearly all actives have a fitted effect of over 50% in size
SW480 rereplic: inducers of DNA re-replication in SW480 colon cancer cells; AID 624297; 340,000 compounds, 1.8% hits; Potency, µM (top dose mostly 46.1 µM), inactives show at the top dose re-replication activation, most hits filed as activators; SW480 DNA re-replication, Hoechst DNA content imaging, 48 h; also: potency is read from the fitted curve at half-maximal effect; % of control where 0% means no effect; nearly all actives have a fitted effect of over 55% in size
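250 cells/well; 23 nL cpd via pin tool; 48 hr, 37 C, 5% CO2; Hoechst 40 min; imager read of total nuclear intensity, ex 405/em 500-530 nm.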
* = called active by the depositor; ? = inconclusive; · = no result given. Shown are actives, neighbours in structure and some others; about 4.3% of the full set was active somewhere. Unless noted, calls follow the shape of the dose curve; as a rule, active = well fitted activation curve with a large enough effect; inconclusive = small, poorly fitted or top-dose-only effect; inactive = no such curve, though single readings can be large or run the other way.

SMILES	uPA surface inh	Giardia killer	MCF10A rerep	SW480 rereplic
CC1CN(CC(O)COC(c2ccc(Cl)cc2)c2ccc(Cl)cc2)CC(C)O1 (configuration not stated)	-4.8%	-3.9	7.31µM*	-6.8%
CCCc1nc2oc3c(NCCN(C)C)ncnc3c2c2c1CCCC2	-3.8%	-11.8	?	?
CCOc1ccc(C2=Nn3c(nnc3-c3ccccc3OC)SC2)cc1	-14.2%	3.5	?	0.259µM*
O=c1/c(=C\c2ccc(O)cc2)sc2n1C(c1ccccc1)C(c1ccccc1)=NN=2 (configuration not stated)	3.7%	4.5	7.31µM*	?
Cc1cc(NC(=O)CSc2nc3c(c(=O)n2-c2ccc(Br)cc2)SCC3)no1	?	19.9	8.2µM*	?
C=Cc1ccc(Cn2c(C(=O)O)c(CNCc3ccccc3)c3ccc(C)cc32)cc1	·	9.9	·	·
COc1ccc2nc(N3CCCC3)c(C#N)cc2c1	-7.0%	-18.8	?	?
COC(=O)[C@@]1(Cc2ccc(OC)cc2)[C@@H]2C(=CC(=O)[C@H]2CC(=O)C(=O)N(C)C)CN1C(=O)c1ccccc1	?	-6.2	?	?
COc1cccc(C2=CC(c3ccc(N(C)C)cc3)n3nnnc3N2)c1 (configuration not stated)	-5.8%	-2.3	16.4µM*	?
COc1ccc(-c2nc3ccc(NC(=O)CO)cc3c(=O)n2Cc2cccc(Cl)c2)cc1COc1ccc(NC(C)=O)cc1	·	-5.2	·	·
Cc1cc(C)n(/N=C/c2ccccc2O)c(=O)c1	0.8%	-16.6	-16.4%	-14.2%
COc1ccc([C@H]2CC(=O)C=C(c3ccccc3-c3ccccc3)C2)cc1	?	-16.0	16.4µM*	?
CCOc1ccc(C2(C)NC(=O)N(CCN(C)C)C2=O)cc1 (configuration not stated)	-1.4%	-16.1	3.3%	-5.4%
Cc1ccc(NC(=S)NC2CCSc3ccccc32)cc1C (configuration not stated)	4.4%	-3.0	18.4µM*	18.4µM*
COc1ccc(CNc2nc(NCc3ccc(OC)cc3)c3[nH]cnc3n2)cc1	?	-3.4	11.6µM*	5.1%
COC(=O)C(=Cc1ccc(-c2ccsc2C(=O)OC)o1)C(=O)OC	-16.8%	14.8	25.9µM*	5.8µM*
COc1ccccc1N1CCN(C(=O)CN(C)S(=O)(=O)c2ccc3c(c2)c(=O)n(C)c(=O)n3C)CC1	-11.3%	-17.0	1.2%	-15.1%
CC(C)CN1CCN(Cc2cc3ccccc3[nH]2)CC1CCO (configuration not stated)	-1.9%	11.6	?	?
Cc1c(C(=O)OCCOC(C)C)[nH]c2c1C(=O)CC(c1ccco1)C2 (configuration not stated)	?	-7.7	?	1.46µM*
COc1ccc(/C=C(/NC(=O)c2ccco2)C(=O)N2CCOCC2)cc1	-0.5%	-0.5	1.1%	-30.6%
O=S(=O)(Nc1nc2ccccc2nc1N1CCc2ccccc2C1)c1ccc(Br)cc1	-1.5%	-15.5	14.6µM*	-0.4%
COc1ccc(/C=N/NC(=O)c2nc(Cl)c(Cl)c(N)c2Cl)cc1COc1ccc(F)cc1F	-0.5%	13.3	14.6µM*	?
O=C(Nc1ccccc1N1CCN(C(=O)c2ccc(Cl)cc2)CC1)c1cc2ccccc2o1	4.8%	-7.6	8.6%	?
O=C(NCCc1ccccc1)C(c1cccs1)N(C(=O)CCl)c1ccc(Cl)cc1 (configuration not stated)	-10.2%	2.8	11.6µM*	10µM*
CCc1ccc(-c2csc(NC(=O)C3CC(=O)N(c4ccc5c(c4)OCCO5)C3)n2)cc1 (configuration not stated)	-8.4%	37.5	18.4µM*	?
N=c1c(C(=O)NCCN2CCOCC2)cc2c(=O)n3ccccc3nc2n1CCCN1CCOCC1	5.3%	29.2	0.184µM*	0.651µM*
CCOc1ccc(NC(=O)c2ccc(F)c(S(=O)(=O)N3CCN(c4ccccn4)CC3)c2)cc1	-13.8%	-16.0	2.4%	2.2%
CC(C)C(=O)N1CCN(c2ccc(NC(=O)c3ccc(Br)o3)cc2)CC1	3.0%	-4.4	38.3%	-14.5%
Cc1ccc2c(c1)C(=O)C(=O)N2Cc1ccc(C(F)(F)F)cc1	3.55µM*	8.8	?	?
COc1ccc(/C=C/c2cc(O)cc(OC3OC(CO)C(O)C(O)C3O)c2)cc1 (configuration not stated)	?	-13.1	-3.9%	0.184µM*
